Assays:
[1] = system: Vero E6 infected with SARS-CoV-2; experiment: morphology score (similarity to uninfected cells); higher = more like uninfected cells; conditions: 24 h
[2] = system: Vero E6 infected with SARS-CoV-2; experiment: SARS-CoV-2 infection rate relative to infected DMSO; higher = more infection, active = 60 or less; conditions: 24 h

Row | Structure (SMILES) | morphology score [1] | SARS-CoV-2 infection rate [2]
1 | Cc1cc(-c2ncc(CC(=O)Nc3ccc(-c4cnccn4)cn3)cc2C)ccn1 (10 µM) | -0.0828 | 111% (inactive)
2 | O=C1C[C@@H](c2ccc(O)cc2)Oc2cc(O)cc(O)c21 [naringenin] (10 µM) | 0.0218 | 98.5% (inactive)
3 | O=C(Nc1ccccc1C(=O)NC1CCCCNC1=O)c1cc2ccccc2s1 (stereo not drawn) (10 µM) | 0.0242 | 99.5% (inactive)
4 | Cc1c(S(=O)(=O)O)oc2c1C(=O)C(=O)c1c-2ccc2c1CCCC2(C)C [sodium-tanshinone-II-A-sulfonate] (10 µM) | 0.0001 | 110% (inactive)
5 | CN(C)CCOC(=O)C(c1ccccc1)C1(O)CCCC1 (stereo not drawn) [cyclopentolate] (10 µM) | 0.178 | 93% (inactive)
6 | Nc1ncnc2c1ncn2[C@@H]1O[C@H](C[C@@H](N)CC[C@H](N)C(=O)O)[C@@H](O)[C@H]1O [sinefungin] (10 µM) | 0.0839 | 109% (inactive)
7 | CN1CCN(c2cc(-c3ccccc3)nc(N)n2)CC1 (10 µM) | 0.206 | 94.5% (inactive)
8 | CNC(=O)c1ccc(C)c(-n2c(C)cc(OCc3ccc(F)cc3F)c(Br)c2=O)c1 (0.833333 µM) | -0.158 | 116% (inactive)
9 | O=C(Nc1cccc(Cl)c1)Nc1ncc(CCNc2ncnc3ccsc23)s1 (10 µM) | 0.393 | 80% (inactive)
10 | O=C(NCc1cccc(O)c1)Nc1nc(-c2ccncc2)cs1 (10 µM) | 0.392 | 97.8% (inactive)
11 | COc1cc(F)c(C(C)C)cc1-c1ccc(C(F)(F)F)cc1CN1C(=O)O[C@H](c2cc(C(F)(F)F)cc(C(F)(F)F)c2)[C@@H]1C [anacetrapib] (10 µM) | 0.116 | 106% (inactive)
12 | COc1cc(N2CCC(N)CC2)ccc1Nc1ncc(Cl)c(-c2c[nH]c3ccccc23)n1 (0.833333 µM) | 0.205 | 102% (inactive)
13 | CC(C)(C(=O)O)c1ccc(C(O)CCCN2CCC(C(O)(c3ccccc3)c3ccccc3)CC2)cc1 (stereo not drawn) [fexofenadine] (10 µM) | -0.361 | 122% (inactive)
14 | N#CN1CCCC1 [pyrrolidine-1-carbonitrile] (10 µM) | 0.254 | 92% (inactive)
15 | c1cc(-c2cnn3cc(-c4ccc(N5CCNCC5)cc4)cnc23)c2cccnc2c1 (0.833333 µM) | -0.148 | 103% (inactive)
16 | O=C(Nc1ccc(C(=O)O)c(O)c1)c1ccccc1 [benzoylpas] (10 µM) | 0.206 | 91.5% (inactive)
17 | O=c1oc(-c2ccc(C(F)(F)F)cc2)nn1Cc1cc(Cl)ccc1O (10 µM) | 0.593 | 39.5% (active)
18 | Clc1ccc2c(c1)CCc1cccnc1C2=C1CCNCC1 [desloratadine] (10 µM) | 0.351 | 76% (inactive)
19 | CCOC(CN1CCN(CC(C)C(=O)c2ccccc2)CC1)c1ccccc1 (stereo not drawn) [eprazinone] (10 µM) | 0.35 | 96% (inactive)
20 | CCOC(=O)c1c(/C(C#N)=C\N)c2ccc(Cl)c(Cl)c2n1C (10 µM) | -0.0335 | 105% (inactive)
21 | Nc1nc(OCc2ccccc2)c2nc[nH]c2n1 [O6-benzylguanine] (10 µM) | 0.112 | 108% (inactive)
22 | Cn1c(NCCN(CCO)CCCc2ccc([N+](=O)[O-])cc2)cc(=O)n(C)c1=O [nifekalant] (10 µM) | -0.0636 | 120% (inactive)
23 | CC(C)(N)c1cc(C(=O)N[C@@H]2CCc3ccc(Oc4ccnc5c4CCC(=O)N5)cc3C2)cc(C(F)(F)F)c1 (0.833333 µM) | 0.227 | 99% (inactive)
24 | CCCN1CCO[C@@H]2c3cc(O)ccc3OC[C@H]21 (10 µM) | 0.173 | 87% (inactive)
25 | CCN(CCCc1ccccc1)CCCc1ccccc1 [alverine] (10 µM) | 0.397 | 62% (inactive)
26 | CC(C)CNc1nc(-c2cccc3ncccc23)cn2c(-c3ccc(C(=O)NC4CC4)cc3)cnc12 (10 µM) | -0.233 | 99.5% (inactive)
27 | Cc1cc(C)cc(C(=O)N(C)[C@H](Cc2ccc(-c3ccccc3)cc2)C(=O)N[C@@H](Cc2c[nH]c3ccccc23)C(=O)O)c1 (10 µM) | 0.0271 | 95% (inactive)
28 | c1ccc(-c2nc(CN3CCN(c4ncccn4)CC3)c[nH]2)cc1 (10 µM) | -0.0694 | 107% (inactive)
29 | NCC(=O)N1C[C@H](NC(=O)c2ccccc2)C[C@H]1C(=O)O [danegaptide] (10 µM) | 0.0415 | 105% (inactive)

— the supplement of paper PMC13380429
